Data taken from PubChem BioAssay (Tox21).
Values without a mark were called inactive. Records with an inconclusive call do not appear. Entries that show only a call come without a potency. The source made the active and inactive calls. Unless noted, calls follow the shape of the full dose curve.

How the values were obtained:
[1] = Nuclear factor erythroid 2-related factor 2/antioxidant responsive element (Nrf2/ARE) small molecule agonists: qHTS cell viability counter screen in human keratinocytes (AID 1919968; active = well fitted cell-killing curve with a large enough effect in the repeat runs; also: nearly all actives have a fitted effect of over 55% in size)
How it was run: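 Seed 1,500 KeratinoSens cells per well, then incubate 5 h at 37 C/5% CO2. Add compounds in DMSO and incubate 23 h. Add CellTiter-Fluor, wait 1 h and read fluorescence.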

[2] = Nuclear factor erythroid 2-related factor 2/antioxidant responsive element (Nrf2/ARE) small molecule agonists: luciferase reporter gene qHTS assay in human keratinocytes (AID 1919969); also: nearly all actives have a fitted effect of over 35% in size; also: potency is read from the fitted curve at half-maximal effect
[3] = target: Gonadotropin-releasing hormone receptor (Homo sapiens) (UniProt P30968); test: Human gonadotropin-releasing hormone receptor (GnRHR) small molecule agonists, calcium flux assay in GnRHR-HEK293 cells (AID 1920063); also: nearly all actives have a fitted effect of over 35% in size
How it was run: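 Cells: HEK293 stably expressing human GnRHR. Steps: overnight (18 h) culture, 1 h calcium dye loading at 37 C, compound addition, kinetic fluorescence read at 480/540 nm. Each compound tested at 15 concentrations in triplicate.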

[4] = G protein-coupled receptor (GPCR) small molecule agonists, calcium flux assay: HEK293 wild type cell line counter screen (AID 1920065)
How it was run: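 Counter-screen of the Tox21 10K library for non-specific calcium release: dye-loaded cells received compounds in DMSO and were monitored by kinetic fluorescence (480/540 nm, 3 min). Fifteen concentrations, run in triplicate.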

[5] = p53 small molecule agonists, cell-based qHTS assay with human liver microsomes (AID 1963577)
How it was run: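 Cells carrying a p53-responsive bla reporter were rested 5 h (37 C, 5% CO2) before compound transfer. Human liver microsomes plus NADPH, 0.5 mg/mL final apiece, supplied metabolism during the 16 h 37 C exposure.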

[6] = p53 small molecule agonists, cell-based qHTS assay with rat liver microsomes (AID 1963578)
How it was run: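 Fluorescence from a beta-lactamase reporter under a p53 response element was measured after cells had been incubated 16 h at 37 C with test compound and rat liver microsomes plus NADPH (0.5 mg/mL final each).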

[7] = p53 small molecule agonists, cell-based qHTS assay with human liver microsomes: qHTS cell viability counter screen (AID 1963579); also: nearly all actives have a fitted effect of over 45% in size
How it was run: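 Seed p53RE-bla cells at 4,000 per well; incubate 5 h at 37 C; add compound, human liver microsomes and NADPH; incubate 16 h at 37 C; add CellTiter-Glo; after 30 min at room temperature, read luminescence.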

[8] = p53 small molecule agonists, cell-based qHTS assay with rat liver microsomes: qHTS cell viability counter screen (AID 1963580); also: nearly all actives have a fitted effect of over 45% in size
How it was run: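 HCT-116 p53RE-bla, 4,000 cells/well, 5 h pre-incubation; cpd + rat liver microsomes 0.5 mg/mL + NADPH 0.5 mg/mL (final); 16 h, 37 C; CellTiter-Glo, 30 min RT; luminescence.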

[9] = p53 small molecule agonists, cell-based qHTS assay: qHTS cell viability counter screen (AID 1963581); also: nearly all actives have a fitted effect of over 45% in size
How it was run: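 Cells: HCT-116 with p53 response element-driven beta-lactamase. Treatment: 16 h, 37 C, compounds in DMSO. Read: CellTiter-Glo luminescence after 30 min RT.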

[10] = p53 small molecule agonists, cell-based qHTS assay (AID 1963582; active = well fitted activation curve with a large enough effect in the signal ratio in the repeat runs, not every such curve was filed as active; the % refers to the signal ratio)
How it was run: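 Quantitative HTS in p53RE-bla cells: after a 5 h settling period, compounds delivered in DMSO were left on cells for 16 h at 37 C, and reporter induction was measured as fluorescence following 2 h substrate loading.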

[11] = target: 5-hydroxytryptamine receptor 2A (Homo sapiens) (UniProt P28223); test: 5-hydroxytryptamine receptor 2A (HTR2A) small molecule antagonists, cell-based qHTS assay (AID 1963586); also: nearly all actives have a fitted effect of over 45% in size
How it was run: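 Antagonist-mode intracellular calcium assay: DOI (4 nM) added after 5 min compound pre-incubation at room temperature to dye-loaded HTR2A-CHO cells. Fluorescence followed for 3 min, sampled every second.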

[12] = target: 5-hydroxytryptamine receptor 2A (Homo sapiens) (UniProt P28223); test: 5-hydroxytryptamine receptor 2A (HTR2A) small molecule agonists, cell-based qHTS assay (AID 1963587); also: nearly all actives have a fitted effect of over 30% in size
How it was run: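 Kinetic calcium-flux fluorescence (2 min, 1 sec intervals) after compound addition in agonist mode. HTR2A-CHO cells were cultured 18 h, then dye-loaded 1 h at 37 C.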

[13] = target: Muscarinic acetylcholine receptor M1 (Homo sapiens) (UniProt P11229); test: Cholinergic receptor muscarinic 1 (CHRM1) small molecule antagonists, cell-based qHTS assay (AID 1963588); also: nearly all actives have a fitted effect of over 40% in size
How it was run: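 CHRM1-CHO calcium-flux assay, antagonist mode. Cells were seeded 18 h, dye-loaded 1 h at 37 C and given compound for 5 min at RT, then acetylcholine was added at 50nM. FDSS fluorescence was read 3 min; 15 concentrations, three runs.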

[14] = target: Muscarinic acetylcholine receptor M1 (Homo sapiens) (UniProt P11229); test: Cholinergic receptor muscarinic 1 (CHRM1) small molecule agonists, cell-based qHTS assay (AID 1963589); also: nearly all actives have a fitted effect of over 35% in size
How it was run: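 Agonist-mode qHTS in CHO cells stably carrying human muscarinic M1. Intracellular calcium is tracked by fluorescence every second after compound transfer; each compound runs at 15 concentrations in three independent runs.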

[15] = cAMP Responsive Elements (CRE) small molecule agonists, cell-based qHTS assay (AID 1963590)
How it was run: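 Agonist mode qHTS in CRE-bla HEK 293T cells: compounds dosed from DMSO for 3 h at 37 C/5% CO2, followed by LiveBLAzer B/G FRET substrate for 2 h at room temperature.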

[16] = cAMP Responsive Elements (CRE) small molecule antagonists, cell-based qHTS assay (AID 1963591; active = well fitted inhibition curve with a large enough effect in the signal ratio in the repeat runs, not every such curve was filed as active; the % refers to the signal ratio)
How it was run: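 Antagonist mode: test compounds are co-incubated with the adenylyl cyclase activator NKH477 (0.25 uM final) on CRE-bla HEK293T cells for 3 h at 37 °C, followed by LiveBLAzer substrate loading.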

[17] = target: Beta-2 adrenergic receptor (Homo sapiens) (UniProt P07550); test: Adrenergic beta2 receptor (ADRB2) small molecule antagonists, cell-based qHTS assay (AID 1963592); also: series mostly up to about 92 µM; nearly all actives have a fitted effect of over 50% in size
How it was run: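 Cells (CHO, stable ADRB2 overexpression) incubated 18-20hr at 37C; compounds added from DMSO; agonist mix (1nM isoproterenol, 100uM IBMX, 25uM Ro-20-1724) added; 0.5hr RT; d2-cAMP and anti-cAMP-cryptate added; 1hr RT; 665/615 nm read.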

[18] = target: D(2) dopamine receptor (Homo sapiens) (UniProt P14416); test: Dopamine D2 receptor (DRD2) small molecule agonists, cell-based qHTS assay (AID 1963594); also: nearly all actives have a fitted effect of over 35% in size
How it was run: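 cAMP accumulation in DRD2-HEK293 cells measured by HTRF after 1 h detection; compounds added 10 min before NKH477 (200nM […]) forskolin-analogue stimulation, 30 min at room temperature, with Ro20-1724 present at 0.1 mM final.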

[19] = target: D(2) dopamine receptor (Homo sapiens) (UniProt P14416); test: Dopamine D2 receptor (DRD2) small molecule antagonists, cell-based qHTS assay (AID 1963595; active = well fitted inhibition curve with a large enough effect in the signal ratio in the repeat runs, with a control signal flat; the % refers to the signal ratio)
How it was run: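 DRD2-HEK293; 0.1 mM Ro20-1724; cpd 10 min RT; NKH477 200 nM + quinpirole 12 nM, 30 min RT; HTRF cAMP (cAMP-d2/anti-cAMP cryptate), 665/620 nm ratio after 1 h.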

[20] = target: Beta-2 adrenergic receptor (Homo sapiens) (UniProt P07550); test: Adrenergic beta2 receptor (ADRB2) small molecule agonists, cell-based qHTS assay (AID 1963593);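 also: CHO cells stably overexpressing human ADRB2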
How it was run: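 CHO cells stably over-expressing ADRB2 were plated overnight at 37C, then dosed with compounds plus a stimulation mix containing 100uM IBMX and 25uM Ro-20-1724 for 0.5hr at room temperature. cAMP was measured by HTRF competition, 1hr.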

Sequence of Beta-2 adrenergic receptor (Homo sapiens) (P07550 whole entry, looked up): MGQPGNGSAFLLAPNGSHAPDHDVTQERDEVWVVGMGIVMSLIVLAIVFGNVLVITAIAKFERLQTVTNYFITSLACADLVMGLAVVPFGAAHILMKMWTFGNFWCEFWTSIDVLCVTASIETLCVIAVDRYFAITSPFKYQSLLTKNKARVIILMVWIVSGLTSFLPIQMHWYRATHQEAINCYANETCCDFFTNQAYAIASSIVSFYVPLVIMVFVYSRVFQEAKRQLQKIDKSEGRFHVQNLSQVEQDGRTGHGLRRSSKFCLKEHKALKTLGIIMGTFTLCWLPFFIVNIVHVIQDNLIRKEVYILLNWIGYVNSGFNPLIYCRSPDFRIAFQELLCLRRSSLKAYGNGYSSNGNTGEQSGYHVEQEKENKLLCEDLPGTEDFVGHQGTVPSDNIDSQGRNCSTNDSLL
Sequence of Gonadotropin-releasing hormone receptor (Homo sapiens) (P30968 whole entry, looked up): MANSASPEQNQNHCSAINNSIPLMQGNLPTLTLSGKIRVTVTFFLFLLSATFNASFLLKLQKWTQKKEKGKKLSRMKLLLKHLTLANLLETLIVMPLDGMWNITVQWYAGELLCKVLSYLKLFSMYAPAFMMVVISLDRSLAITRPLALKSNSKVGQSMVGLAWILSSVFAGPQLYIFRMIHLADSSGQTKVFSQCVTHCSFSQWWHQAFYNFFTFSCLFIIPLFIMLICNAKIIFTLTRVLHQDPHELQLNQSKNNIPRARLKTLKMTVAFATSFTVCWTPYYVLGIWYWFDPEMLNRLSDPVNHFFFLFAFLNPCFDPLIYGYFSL
Sequence of Muscarinic acetylcholine receptor M1 (Homo sapiens) (P11229 whole entry, looked up): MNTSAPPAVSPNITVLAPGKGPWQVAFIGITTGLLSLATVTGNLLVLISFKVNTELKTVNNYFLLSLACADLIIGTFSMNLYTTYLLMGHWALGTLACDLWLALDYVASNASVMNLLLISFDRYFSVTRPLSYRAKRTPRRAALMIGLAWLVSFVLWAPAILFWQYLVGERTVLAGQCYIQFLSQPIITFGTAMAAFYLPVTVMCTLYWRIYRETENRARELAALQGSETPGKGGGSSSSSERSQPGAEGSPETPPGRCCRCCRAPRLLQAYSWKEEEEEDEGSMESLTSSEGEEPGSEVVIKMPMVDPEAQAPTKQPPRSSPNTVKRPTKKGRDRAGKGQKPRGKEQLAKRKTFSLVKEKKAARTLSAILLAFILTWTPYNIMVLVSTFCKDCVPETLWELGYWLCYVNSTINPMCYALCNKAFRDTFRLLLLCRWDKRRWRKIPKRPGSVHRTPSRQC
Sequence of D(2) dopamine receptor (Homo sapiens) (P14416 whole entry, looked up): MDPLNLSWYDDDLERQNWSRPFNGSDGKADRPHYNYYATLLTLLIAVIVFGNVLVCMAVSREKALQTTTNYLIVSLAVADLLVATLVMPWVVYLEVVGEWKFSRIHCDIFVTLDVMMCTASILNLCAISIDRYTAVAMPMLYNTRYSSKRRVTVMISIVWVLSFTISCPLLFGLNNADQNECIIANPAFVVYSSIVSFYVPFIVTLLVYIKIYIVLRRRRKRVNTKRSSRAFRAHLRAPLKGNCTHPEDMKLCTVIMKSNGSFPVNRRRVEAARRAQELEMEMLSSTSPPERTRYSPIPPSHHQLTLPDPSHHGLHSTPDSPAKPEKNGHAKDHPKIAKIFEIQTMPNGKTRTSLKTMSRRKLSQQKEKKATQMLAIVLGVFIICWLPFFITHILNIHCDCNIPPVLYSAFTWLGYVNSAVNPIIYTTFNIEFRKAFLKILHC
Sequence of 5-hydroxytryptamine receptor 2A (Homo sapiens) (P28223 whole entry, looked up): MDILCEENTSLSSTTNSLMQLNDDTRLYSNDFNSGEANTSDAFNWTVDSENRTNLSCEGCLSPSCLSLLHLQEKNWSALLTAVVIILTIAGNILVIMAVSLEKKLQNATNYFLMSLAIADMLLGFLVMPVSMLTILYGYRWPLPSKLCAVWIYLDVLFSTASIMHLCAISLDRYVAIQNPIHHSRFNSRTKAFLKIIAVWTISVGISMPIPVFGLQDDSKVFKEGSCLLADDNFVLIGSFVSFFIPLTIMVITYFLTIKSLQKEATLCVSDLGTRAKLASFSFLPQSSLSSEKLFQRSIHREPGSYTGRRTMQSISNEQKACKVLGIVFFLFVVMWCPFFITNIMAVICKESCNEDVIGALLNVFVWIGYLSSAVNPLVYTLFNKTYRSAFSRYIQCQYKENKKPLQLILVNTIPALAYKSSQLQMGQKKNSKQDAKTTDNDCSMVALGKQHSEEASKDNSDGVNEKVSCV

Structure (SMILES) | Potency [1] | Potency [2] | Potency [3] | Potency [4] | Potency [5] | Potency [6] | Potency [7] | Potency [8] | Potency [9] | Potency [10] | Potency [11] | Potency [12] | Potency [13] | Potency [14] | Potency [15] | Potency [16] | Potency [17] | Potency [18] | Potency [19] | Potency [20]
O=Cc1ccc(Cl)c(Cl)c1 | inactive | inactive | inactive | inactive | inactive | inactive | inactive | inactive | inactive | inactive | inactive | inactive | inactive | inactive | inactive | inactive | inactive | inactive | inactive | 
CCOC(=O)C(C)C(C)=O (stereo unspecified) | inactive | inactive | inactive | inactive | inactive | inactive | inactive | inactive | inactive | inactive | inactive |  | inactive | inactive | inactive | inactive | inactive | inactive | inactive | inactive
CCCCC(CC)C(=O)OCCOCCOCCOC(=O)C(CC)CCCC (stereo unspecified) | inactive | 68.6 µM (active) | inactive | inactive | inactive | inactive | inactive | inactive | inactive | inactive | inactive | inactive | inactive | inactive | inactive | inactive |  | inactive |  | inactive
